Experimental data taken from PubChem BioAssay AID1063 (University of Pittsburgh Molecular Library Screening Center, 2008).
The whole screen tested about 200,000 compounds, of which about 18,000 (9%) were called active. For the sample, actives were picked, then their nearest neighbours and some compounds at random. Unmarked numbers belong to inactive results. No stated cut-off is given here; in the data, active means inhibition above about 50%; inactive means the rest.

Assay: antileishmanial activity against promastigotes – primary screen (AID 1063);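 further: promastigotes grown with compound for 44 hours at 28 °C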
Conditions: Leishmania major promastigotes, resazurin fluorescence viability; at 10 µM; active compounds read high

SMILES | inhibition
Nc1nnc(SCn2nnc3ccccc3c2=O)s1 | -7.44%
CC(C)NC(=S)NN=C1CCCCCCCCCCC1 | 18.9%
COc1ccccc1NC(=O)c1cc(Cl)nnc1Cl | 15.6%
NS(=O)(=O)c1ccc(NC(=O)COC(=O)C2(c3ccc(F)cc3)CCCC2)cc1 | 70.2% (active)
Cc1cccc(-n2c(C)cc(/C=N/NC(N)=S)c2C)c1 | 79.6% (active)
C/C(=N\Nc1nc2ccccc2[nH]1)c1cccs1 | 77.2% (active)
O=C(CSc1ncn[nH]1)NCc1ccc2c(c1)OCO2 | -2.48%
Cc1cccc(C)c1NC(=O)C1(N(C(=O)c2ccccn2)c2ccc(O)cc2)CCCCC1 | -0.59%
C/C(=N\Nc1nc(N2CCOCC2)nc(N2CCOCC2)n1)c1ccc([N+](=O)[O-])cc1 | 7.51%
Cc1ccc(NC(=O)Nc2cccc(C(F)(F)F)c2)nc1 | 11%
O=C(COC(=O)/C=C/c1ccc(S(=O)(=O)N2CCCCCC2)cc1)NCc1ccccc1Cl | 65.4% (active)
O=C1CCN(C(=S)NCCc2ccccc2)CC1 | -11.3%
N#C/C(=C1\CCCN1)c1nc(-c2ccccc2)cs1 | 4.05%
CCN1CCN(C(=O)c2ccccc2N(C)S(=O)(=O)c2ccc(C)cc2)CC1 | -0.79%
CCOc1ccc(-n2c(O)c(/C=N/Nc3nnc(C)c(=O)[nH]3)c3ccccc3c2=O)cc1 | 3.53%
O=C(N/N=C/c1cc2c(cc1Br)OCO2)C1COc2ccccc2O1 (stereo not drawn) | 38%
CCN(CC(=O)NC1CCS(=O)(=O)C1)S(=O)(=O)c1ccccc1 (stereo not drawn) | 47.9%
COc1ccc(C)cc1NC(=O)Nc1ccccc1SC | 10.1%
COc1ccc(N2CCN(C(C)=C3C(=O)c4ccccc4C3=O)CC2)cc1 | 0.6%
Cn1c(=O)c2c(nc(N3CCCCCC3)n2CC(=O)c2ccc(Br)cc2)n(C)c1=O | -0.4%
Cc1cccc(C(=O)NCCCN2CCCC2=O)c1 | -4.51%
Cn1c(=O)cc(OCC(=O)N2CCN(c3ccccc3F)CC2)c2ccccc21 | -1.08%
CCCCN(C(=O)/C=C/c1ccco1)c1c(N)n(CC(C)C)c(=O)[nH]c1=O | -4.4%
CCOc1ccc(C(c2c(C)[nH][nH]c2=O)c2c(C)[nH][nH]c2=O)cc1OCC | 22.5%

SMILES | inhibition
COc1c(C)cc(C(=O)C2CCCN(S(=O)(=O)c3c(C)noc3C)C2)cc1C (stereo not drawn) | 6.97%
O=C(Cn1c(N2CCN(C/C=C/c3ccccc3)CC2)nc2ccccc21)c1ccccc1 | 53.2% (active)
Cc1ccc(C(=O)NC(=S)NCc2cccnc2)cc1 | 2.7%
Cc1cc([N+](=O)[O-])nn1CC(=O)Nc1ccc(Cc2ccncc2)cc1 | -0.44%
N=c1c2c(-c3ccccc3)c(-c3ccccc3)oc2ncn1Cc1ccco1 | 33.3%
COc1ccc(C2C(C(C)=O)=C(O)C(=O)N2CCc2c[nH]c3ccccc23)cc1 (stereo not drawn) | -4.35%
COc1ccc(-c2nc3cnccn3c2NC(C)(C)CC(C)(C)C)cc1O | 32.8%
CC1(c2cccc([N+](=O)[O-])c2)CC(C)(C)N(C(=O)c2ccccc2)c2ccccc21 (stereo not drawn) | 22.4%
CCn1c(=O)cc(OCC(=O)NCCCN2CCN(c3cccc(Cl)c3)CC2)c2ccccc21 | 23.9%
Cc1cc(C)c(NC(=O)c2oc3ccccc3c2COc2ccccc2)c(C)c1 | 62.7% (active)
CCOc1ccc(-c2nnc(-c3ccco3)o2)cc1 | 2.35%
CN(C)S(=O)(=O)c1cccc(C(=O)Nc2cccnc2)c1 | -3.68%
CC(C)(C)NC(=O)C(=O)NCc1ccncc1 | 77.7% (active)
CCCCCOC(=O)C1=C(C)Nc2nnnn2C1c1ccc(OC)c(OC)c1OC (stereo not drawn) | 92.7% (active)
c1ccc(COc2ccccc2CNCc2cccnc2)cc1 | 75% (active)
CC(=O)NC1CC2CCCC(C1)N2CC(=O)Nc1ccccc1 (stereo not drawn) | -0.85%
Cc1cc(C)cc(OCC(=O)Nc2nc3ccc([N+](=O)[O-])cc3s2)c1 | -2.84%
O=C(Nc1ccccc1)N1CCN(Cc2ccccc2)CC1 | -1.08%
O=C(Nc1cccn(Cc2ccccc2Cl)c1=O)NC1CCCCC1 | 17.9%
COc1ccc(N2CCN(C(=O)CNS(=O)(=O)c3ccc(C)c(C)c3)CC2)cc1 | 6.23%
CSc1ccc(S(=O)(=O)NCc2ccc(Cl)cc2)cc1 | -1.27%
CC(=O)c1c(C)[nH]c(C(=O)OCC(=O)Nc2cc(S(=O)(=O)N3CCCCC3)ccc2C)c1C | 95.4% (active)
CCCCOc1ccc(CSC(=N)N)cc1[N+](=O)[O-] | 100% (active)
CSc1sc(C)cc1C1C(C#N)=C(N)N(c2cccnc2)C2=C1C(=O)CCC2 (stereo not drawn) | 7.04%

SMILES | inhibition
CC(=O)C1=C(O)C(=O)N(c2cccnc2)C1c1ccc([N+](=O)[O-])cc1 (stereo not drawn) | -4.89%
Cc1cc(NC(=O)CN2C(=O)NC(C)(CCc3ccccc3)C2=O)no1 (stereo not drawn) | 2.34%
Cc1ccc(S(=O)(=O)N(C)C)cc1NC(=O)COC(=O)C1COc2ccccc2O1 (stereo not drawn) | 4.18%
CCC(C)(C)NC(=O)CN(C(=O)CCC(=O)Nc1cc(C)ccn1)c1ccc2c(c1)OCCO2 | -0.92%
O=C(c1cncc(Br)c1)N1CCN(c2ccc([N+](=O)[O-])cc2)CC1 | 57.2% (active)
CCn1cnc2scc(-c3ccc(C)c(C)c3)c2c1=O | -4.16%
c1ccc(-c2nccc(-c3ccc(-n4cnc5ccccc54)cc3)n2)nc1 | 101% (active)
CCS(=O)(=O)Nc1ccc(C2=NN(C(C)=O)C(c3cccs3)C2)cc1 (stereo not drawn) | 0.67%
O=c1cc(CN2CCN(c3cccc(Cl)c3)CC2)c2cc3c(cc2o1)CCCC3 | 5.66%
Cc1c(C=O)n(C)n(-c2ccccc2)c1=O | 0.34%
C=CCNC(=O)/C(=C\c1cccc([N+](=O)[O-])c1)NC(=O)c1ccccc1 | -2.62%
CCOC(=O)CNC(=O)/C(=C\c1ccc(F)cc1)NC(=O)c1ccccc1 | -2.16%
COc1ccc(C)cc1NC(=O)C(Sc1ccccc1)c1ccccc1 (stereo not drawn) | 3.92%
O=C(NCCCn1ccnc1)Nc1ccc(Cl)cc1Cl | 0.73%
Cc1cccc(-n2c(C)cc(/C=N\NC(=O)c3cccs3)c2C)c1 | 17.2%
CCOn1c(=O)c(=O)n(O)c2ccccc21 | -2.81%
O=S1(=O)CCC(NC(=S)SCc2ccccc2Br)C1 (stereo not drawn) | 89.6% (active)
O=C(c1ccccc1Oc1ccccc1)N1CCN(c2ccc(F)cc2)CC1 | 10.2%
CC(CC(=O)N1CCN(c2ccccc2)CC1)c1ccccc1 (stereo not drawn) | -5.82%
C=CCNc1nc(Nc2ccc(Cl)cc2)nc(OC)n1 | 41.2%
COc1ccc(N2CCN(C(c3cc4ccc(C)cc4[nH]c3=O)c3nnnn3C3CCCC3)CC2)cc1 (stereo not drawn) | 75.4% (active)
O=C(NC1CCCCCC1)c1cccnc1Sc1ccc(Cl)cc1 | -4.38%
CCCCOc1ccc(C(C)(O)CCN2CCOCC2)cc1 (stereo not drawn) | 67.4% (active)
CNC(=S)NNC(=O)c1cccn(Cc2ccccc2)c1=O | -2.81%

SMILES | inhibition
Cc1ccc(C(=O)N/C(=C/c2cccs2)C(=O)NCC2CCCO2)cc1 (stereo not drawn) | -3.66%
O=C(C1CCCO1)N1CCN(C(=S)NC2CC2)CC1 (stereo not drawn) | -5.96%
Oc1ccccc1C=NC1CCCCC1N=Cc1ccccc1O (stereo not drawn) | -8.81%
Cc1ccc(NC(=O)c2cccnc2C(=O)Nc2ccc(C)cc2)cc1 | -1.85%
Fc1ccc(CNCc2ccc(Br)cc2)cc1 | 84.8% (active)
COc1ccccc1Nc1nc(N)nc(CN(C)C2CCCCC2)n1 | 0.98%
COc1ccc(-c2csc3ncnc(Oc4ccc5c(C)cc(=O)oc5c4)c23)cc1 | 16.6%
Cc1ccc(-n2c(SCC(=O)N3c4ccccc4Sc4ccccc43)nnc2-c2ccncc2)cc1 | 62.6% (active)
Cc1nn(C)c(C)c1CN(C(=O)CCc1nnc(Cc2c[nH]c3ccccc23)o1)C(C)C | -4.01%
O=C(c1cccc([N+](=O)[O-])c1)N1CCN(C(=O)c2ccco2)CC1 | 0.98%
COc1cc2c(cc1OC)C(c1ccncc1)CC(=O)N2 (stereo not drawn) | -6.82%
CC1(C)C2CC=C(/C=N/NC(=O)c3ccc(Cl)cc3)C1C2 (stereo not drawn) | 96% (active)
Cc1ccc2c(c1)N(CC(=O)N(Cc1ccccn1)Cc1ccco1)C(=O)C(C(C)C)O2 (stereo not drawn) | 75.7% (active)
COc1cccc(CNC(=O)CCC2CCCN(C(=O)c3ccoc3C)C2)c1 (stereo not drawn) | -4.54%
CCC(Oc1ccccc1)C(=O)NCc1cccnc1 (stereo not drawn) | 3.42%
CCc1nnc(NC(=O)Cc2cccs2)s1 | -5.86%
COc1cc(OC)c(C(=O)N2CCCC2)cc1OC | -1.38%
Cc1ccc(OCC(=O)NC(C)c2ccccc2)c([N+](=O)[O-])n1 (stereo not drawn) | 11.1%
COC(=O)c1ccc(CSc2nc3ccccc3c(=O)n2-c2cccc(OC)c2)o1 | 46.8%
COc1ccc(NS(=O)(=O)c2ccc(O)c(C(=O)OCC(=O)NC3CCCCC3)c2)cc1 | -3.84%
CCOC(=O)c1cnc(-n2nc(C)cc2C)nc1-n1nc(C)cc1C | 33%
